# Data as given in PubChem BioAssay (NCATS).
# Results filed as inconclusive are left out. A call without a number means that no potency is given here. Activity calls are given as the source filed them. Unless noted, calls follow the shape of the dose curve; as a rule, active = well fitted curve in the direction sought with a large enough effect; inconclusive = small, poorly fitted or top-dose-only effect, or another doubt; inactive = no such curve, though single readings can be large; an effect the other way counts as inactive or inconclusive.
# Legend:
# [1] = Cell Viability - NIH 3T3 (AID 541); conditions: NIH 3T3 cell viability, qHTS; activity change, negative = cytotoxicity: at 92.2 µM (top of the series);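 also: cells exposed to compound for 40 hours; nearly all actives have a fitted effect of over 25% in size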
# Method in brief: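 AC50 values reflect concentration-dependent loss of intracellular ATP in NIH 3T3 cells after 40 hr treatment in complete culture medium, quantified by luciferase-based luminescence.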
# [2] = Cellular Toxicity (caspase-3) Mesangial (AID 660);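 also: combined caspase 3 and 7 activity read by Caspase-Glo luminescence; cells exposed to compound for 16 h before the caspase read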
# Method in brief: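 Concentration-response qHTS: compound-induced rise in caspase 3/7 luminescence in human mesangial cells after 16 h, normalized to DMSO and 100 uM tamoxifen controls.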
# [3] = Cell Viability - LYMP2-004 (AID 966); also: nearly all actives have a fitted effect of over 65% in size
# Method in brief: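 Acute toxicity is scored as a concentration-dependent drop in intracellular ATP, quantified by luciferase luminescence, in human lymphoblastoid cells exposed to compound for 24 hr. AC50 derives from Hill-equation modelling.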
# [4] = Cell Viability - LYMP2-017 (AID 972);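 also: cells exposed to compound for 24 hours at 37 °C; nearly all actives have a fitted effect of over 55% in size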
# Method in brief: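 Steps: plate 2500 lymphoblastoid cells per well; incubate 5 hr at 37 C; add compound across a concentration series and incubate 24 hr at 37 C; add CellTiter-Glo and read luminescence after 30 min at room temperature; fit Hill curves for AC50.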
# [5] = molecular target: Estrogen receptor (Homo sapiens) (UniProt P03372); assay: qHTS assay for small molecule antagonists of estrogen receptor alpha signaling (AID 588513; active = well fitted curve in the direction sought with a large enough effect in the signal ratio, with a control signal flat, not every such curve was filed as active; the % refers to the signal ratio)
# Method in brief: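 Fluorescence from CCF4 substrate after 2 h at room temperature gave reporter activity; cells had been exposed to compound and 0.5nM 17-beta-estradiol for 18 h at 37 C. Hill-equation fitting yielded IC50 and maximal response.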
# [6] = molecular target: Estrogen receptor (Homo sapiens) (UniProt P03372); assay: qHTS assay for small molecule agonists of estrogen receptor alpha signaling (AID 588514; calls by dose curve; also: nearly all actives have a fitted effect of over 70% in size; also: potency is read from the fitted curve at half-maximal effect)
# Method in brief: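 Reporter-gene assay. […] controls beta-lactamase in HEK 293 GripTite cells; after 18 hrs with compound, CCF4 substrate is added for 2 hrs and fluorescence is read.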
# [7] = molecular target: Glucocorticoid receptor (Homo sapiens) (UniProt P04150); assay: qHTS assay for small molecule agonists of glucocorticoid receptor signaling (AID 588532; active = well fitted curve in the direction sought with a large enough effect in the signal ratio, with a control signal flat; the % refers to the signal ratio); conditions: HeLa MMTV-bla, beta-lactamase ratio, agonist, 18 h; stronger effect = higher value; percent of dexamethasone control, DMSO zero
# Method in brief: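 Stimulation of a glucocorticoid response element-driven beta-lactamase gene was measured in HeLa cells. Responses were scaled between DMSO basal and 0.1 uM dexamethasone, then fitted for half-maximal stimulation.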
# [8] = molecular target: Glucocorticoid receptor (Homo sapiens) (UniProt P04150); assay: qHTS assay for small molecule antagonists of glucocorticoid receptor signaling (AID 588533; active = well fitted inhibition curve with a large enough effect in the signal ratio, with a control signal flat, not every such curve was filed as active; the % refers to the signal ratio;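 also: cells stimulated with 2 nM dexamethasone as agonist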)
# Method in brief: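 Antagonist-mode qHTS: compound titrations added to GRE-bla HeLa cells, then dexamethasone 2 nM final; 18 h, 37 C. CCF4 FRET fluorescence normalized to dexamethasone and DMSO; IC50 from Hill fit.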
# [9] = molecular target: Peroxisome proliferator-activated receptor gamma (Homo sapiens) (UniProt P37231); assay: qHTS assay for small molecule agonists of peroxisome proliferator-activated receptor gamma signaling (AID 588536; active = well fitted curve in the direction sought with a large enough effect in the signal ratio, with a control signal flat, not every such curve was filed as active; the % refers to the signal ratio)
# Method in brief: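 GeneBLAzer PPAR-gamma-UAS-bla HEK293 cells in 1% charcoal/dextran-treated FBS medium were treated 16 h at 37 C with compounds. Beta-lactamase activity was read by CCF4 ratio (460/530 nm). Response was normalized to 2 uM rosiglitazone (100%) and DMSO, then Hill-fitted for EC50 and efficacy.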
# [10] = molecular target: Peroxisome proliferator-activated receptor gamma (Homo sapiens) (UniProt P37231); assay: qHTS assay for small molecule antagonists of peroxisome proliferator-activated receptor gamma signaling (AID 588537; active = well fitted inhibition curve with a large enough effect in the signal ratio, with a control signal flat, not every such curve was filed as active; the % refers to the signal ratio;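 also: reporter cells co-stimulated with 50 nM rosiglitazone agonist during compound treatment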)
# Method in brief: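 PPAR-gamma-UAS-bla HEK293 cells (3000/well, 1% charcoal/dextran-stripped FBS) were preincubated 6-6.5 h at 37 C, given titrated compounds, then stimulated with 50 nM rosiglitazone for 16 h. Beta-lactamase activity was read with CCF4 dye; IC50 came from Hill fits.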
# [11] = molecular target: Vitamin D3 receptor (Homo sapiens) (UniProt P11473); assay: qHTS assay for small molecule agonists of vitamin D receptor signaling (AID 588543; calls by dose curve)
# Method in brief: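 Reporter cells (HEK293T, VDR-UAS-bla) were seeded in medium with 2% charcoal-stripped serum and incubated 5 h, then compounds in concentration series were added for 16 h at 37 °C. Stimulation was scaled between DMSO basal and 50 nM 1α,25-dihydroxyvitamin D3.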
# [12] = molecular target: Thyroid hormone receptor beta (Homo sapiens) (UniProt P10828); assay: qHTS assay for small molecule antagonists of thyroid hormone receptor beta signaling (AID 588547; active = well fitted inhibition curve with a large enough effect in the signal ratio, with a control signal flat, not every such curve was filed as active; the % refers to the signal ratio;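 also: cells stimulated with 0.4 nM T3 agonist during compound exposure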); conditions: TR-UAS-bla HEK293, beta-lactamase ratio, antagonist mode, 18 h
# Method in brief: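 TR-UAS-bla GripTite HEK293 cells in 2% charcoal/dextran FBS medium were preincubated 4 h at 37 C, given compound (0.59 nM to 92 uM) plus 0.4 nM T3 (final) for 18 h, then CCF4 for 2 h at RT; Hill fit gave IC50.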
# [13] = molecular target: Peroxisome proliferator-activated receptor delta (Homo sapiens) (UniProt Q03181); assay: qHTS assay for small molecule agonists of peroxisome proliferator-activated receptor delta signaling (AID 588534; calls by dose curve)
# Method in brief: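 Reporter cells were plated and held 5 hrs at 37 C before compounds were added. After 18 hrs at 37 C, CCF4 dye was loaded for 2 hrs at RT and fluorescence measured.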
# [14] = molecular target: Vitamin D3 receptor (Homo sapiens) (UniProt P11473); assay: qHTS assay for small molecule antagonists of vitamin D receptor signaling (AID 588541; calls by dose curve;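 also: receptor activated by calcitriol during compound treatment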)
# Method in brief: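 VDR-UAS-bla HEK293T cells (2000/well, 2% charcoal-stripped FBS) were treated with titrated compounds plus 1-alpha,25-dihydroxyvitamin D3 (50 nM or 3 nM final) for 16 h at 37 C. CCF4 beta-lactamase fluorescence was read; Hill fits gave IC50.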
# [15] = qHTS assay for small molecule agonists of the antioxidant response element (ARE) signaling pathway (AID 651741; active = well fitted activation curve with a large enough effect in the signal ratio; the % refers to the signal ratio; also: potency is read from the fitted curve at half-maximal effect)
# Method in brief: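 ARE-bla HepG2 cells (beta-lactamase reporter under ARE control) were plated at 2,000 cells/well, preincubated 5 h at 37 C/5% CO2, then treated with DMSO-dissolved compounds for 16 h at 37 C; LiveBLAzer B/G FRET substrate added, fluorescence read after 2 h at room temperature.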
# [16] = qHTS assay for small molecule agonists of the antioxidant response element (ARE) signaling pathway measured by Nrf2-dependant transcriptional activity (AID 720636; active = well fitted curve in the direction sought with a large enough effect in the repeat runs; an effect the other way counts as inactive or inconclusive;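 also: HepG2 cells with an ARE-driven luciferase reporter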)
# Method in brief: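 HepG2 ARE-luc reporter line, 1% dialyzed FBS; 6 hr attachment at 37 C, compound pinned in, 16 hr at 37 C/5% CO2; ONE-Glo, 30 min RT, luminescence read.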
# [17] = qHTS assay for small molecule antagonists of the retinoid-related orphan receptor gamma (ROR-gamma) signaling pathway - cell viability counter screen (AID 720652; active = well fitted curve in the direction sought with a large enough effect in the repeat runs; an effect the other way counts as inactive or inconclusive;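 also: CHO reporter cells with doxycycline-induced ROR-gamma expression; compound exposure lasted 16 hr before ATP read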)
# Method in brief: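 Cytotoxicity is quantified via intracellular ATP (CellTiter-Glo luminescence) in doxycycline-induced CHO ROR response element-luciferase reporter cells treated with compound for 16 hr at 37 C, 5% CO2.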
# [18] = qHTS assay for small molecule antagonists of peroxisome proliferator-activated receptor delta signaling (AID 588535; active = well fitted inhibition curve with a large enough effect in the signal ratio, with a control signal flat, not every such curve was filed as active; the % refers to the signal ratio;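 as to max response: cells co-treated with a PPAR-delta agonist as stimulator during compound exposure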); conditions: HEK293T PPARd-UAS-bla, beta-lactamase FRET ratio, 18 h; 460 nm channel
# Method in brief: (§1)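 GeneBLAzer PPAR-delta-UAS-bla HEK293T cells in medium with 2% charcoal/dextran FBS were preincubated 5 hrs at 37 C, then given compounds, incubated 18 hrs at 37 C, and read by CCF4 beta-lactamase fluorescence; IC50 from Hill fits.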
# [19] = molecular target: Peroxisome proliferator-activated receptor delta (Homo sapiens) (UniProt Q03181); assay: as above
# Method in brief: as §1
# [20] = qHTS assay for small molecule activators of the nuclear factor-kappa B (NF-kB) signaling pathway (AID 651749; active = well fitted activation curve with a large enough effect in the signal ratio; the % refers to the signal ratio); conditions: NF-kB-bla ME-180 cells, beta-lactamase FRET ratio, 16 h; stronger effect = higher value
# Method in brief: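 ME-180 cells stably carrying a beta-lactamase reporter under an NF-kB response element were exposed to compound or DMSO vehicle for 16 hr at 37C, 5% CO2. Pathway activation was read by FRET, since reporter expression disrupts FRET.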
# Chain of Vitamin D3 receptor (Homo sapiens) (P11473 whole entry, looked up): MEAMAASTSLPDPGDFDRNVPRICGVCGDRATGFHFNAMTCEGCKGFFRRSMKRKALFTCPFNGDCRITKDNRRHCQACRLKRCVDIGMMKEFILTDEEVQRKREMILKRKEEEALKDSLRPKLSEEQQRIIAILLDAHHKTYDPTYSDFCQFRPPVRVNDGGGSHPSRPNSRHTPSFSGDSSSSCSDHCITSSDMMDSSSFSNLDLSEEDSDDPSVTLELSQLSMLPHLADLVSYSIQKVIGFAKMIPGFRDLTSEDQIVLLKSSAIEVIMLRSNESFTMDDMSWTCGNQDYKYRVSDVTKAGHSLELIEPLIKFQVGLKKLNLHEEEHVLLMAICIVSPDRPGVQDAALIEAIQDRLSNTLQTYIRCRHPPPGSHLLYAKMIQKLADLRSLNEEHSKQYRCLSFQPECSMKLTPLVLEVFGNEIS
# Chain of Peroxisome proliferator-activated receptor delta (Homo sapiens) (Q03181 whole entry, looked up): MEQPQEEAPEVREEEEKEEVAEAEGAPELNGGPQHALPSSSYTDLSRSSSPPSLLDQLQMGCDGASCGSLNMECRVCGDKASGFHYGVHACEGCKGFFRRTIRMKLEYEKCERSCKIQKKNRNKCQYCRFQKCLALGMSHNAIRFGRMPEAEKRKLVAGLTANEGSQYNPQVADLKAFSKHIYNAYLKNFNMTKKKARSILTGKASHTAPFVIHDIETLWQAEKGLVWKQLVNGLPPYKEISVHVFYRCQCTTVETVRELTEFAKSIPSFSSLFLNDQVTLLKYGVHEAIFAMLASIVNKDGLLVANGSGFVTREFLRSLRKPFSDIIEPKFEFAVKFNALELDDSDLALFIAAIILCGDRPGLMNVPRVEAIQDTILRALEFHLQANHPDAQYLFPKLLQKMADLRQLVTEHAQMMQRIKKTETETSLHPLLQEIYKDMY
# Chain of Peroxisome proliferator-activated receptor gamma (Homo sapiens) (P37231 whole entry, looked up): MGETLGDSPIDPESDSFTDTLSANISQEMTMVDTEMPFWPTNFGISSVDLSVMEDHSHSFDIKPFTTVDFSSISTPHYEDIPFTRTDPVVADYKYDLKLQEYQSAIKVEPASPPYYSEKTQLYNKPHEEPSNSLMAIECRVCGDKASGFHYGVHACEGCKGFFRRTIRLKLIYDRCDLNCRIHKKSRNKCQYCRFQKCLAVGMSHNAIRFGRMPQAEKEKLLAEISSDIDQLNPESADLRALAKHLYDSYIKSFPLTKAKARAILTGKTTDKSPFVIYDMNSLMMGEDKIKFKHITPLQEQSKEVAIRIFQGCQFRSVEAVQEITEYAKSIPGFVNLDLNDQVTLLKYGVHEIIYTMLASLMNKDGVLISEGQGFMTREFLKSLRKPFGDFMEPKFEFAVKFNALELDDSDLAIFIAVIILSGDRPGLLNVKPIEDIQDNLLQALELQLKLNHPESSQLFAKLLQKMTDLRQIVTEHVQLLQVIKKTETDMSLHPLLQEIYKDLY
# Chain of Glucocorticoid receptor (Homo sapiens) (P04150 whole entry, looked up): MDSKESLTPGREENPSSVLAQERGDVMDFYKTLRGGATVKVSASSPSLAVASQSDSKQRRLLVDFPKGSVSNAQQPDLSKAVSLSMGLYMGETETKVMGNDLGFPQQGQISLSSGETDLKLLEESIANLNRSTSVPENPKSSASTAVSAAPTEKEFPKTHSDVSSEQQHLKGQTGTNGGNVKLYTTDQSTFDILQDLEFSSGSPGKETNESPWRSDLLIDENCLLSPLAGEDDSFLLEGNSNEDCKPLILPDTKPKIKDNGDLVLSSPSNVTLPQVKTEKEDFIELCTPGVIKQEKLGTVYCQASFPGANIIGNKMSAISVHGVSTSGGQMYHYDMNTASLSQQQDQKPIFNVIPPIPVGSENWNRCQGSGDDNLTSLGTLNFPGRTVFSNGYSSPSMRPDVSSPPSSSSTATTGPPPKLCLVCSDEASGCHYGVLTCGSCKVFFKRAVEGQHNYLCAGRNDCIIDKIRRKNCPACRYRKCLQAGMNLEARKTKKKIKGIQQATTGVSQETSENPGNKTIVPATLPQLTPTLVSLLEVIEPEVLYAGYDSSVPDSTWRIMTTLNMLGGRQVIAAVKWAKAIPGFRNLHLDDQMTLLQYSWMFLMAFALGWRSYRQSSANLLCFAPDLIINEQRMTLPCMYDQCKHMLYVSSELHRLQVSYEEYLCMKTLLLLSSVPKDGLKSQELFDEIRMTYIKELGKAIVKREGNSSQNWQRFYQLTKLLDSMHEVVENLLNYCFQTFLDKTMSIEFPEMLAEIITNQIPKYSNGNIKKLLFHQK
# Chain of Thyroid hormone receptor beta (Homo sapiens) (P10828 whole entry, looked up): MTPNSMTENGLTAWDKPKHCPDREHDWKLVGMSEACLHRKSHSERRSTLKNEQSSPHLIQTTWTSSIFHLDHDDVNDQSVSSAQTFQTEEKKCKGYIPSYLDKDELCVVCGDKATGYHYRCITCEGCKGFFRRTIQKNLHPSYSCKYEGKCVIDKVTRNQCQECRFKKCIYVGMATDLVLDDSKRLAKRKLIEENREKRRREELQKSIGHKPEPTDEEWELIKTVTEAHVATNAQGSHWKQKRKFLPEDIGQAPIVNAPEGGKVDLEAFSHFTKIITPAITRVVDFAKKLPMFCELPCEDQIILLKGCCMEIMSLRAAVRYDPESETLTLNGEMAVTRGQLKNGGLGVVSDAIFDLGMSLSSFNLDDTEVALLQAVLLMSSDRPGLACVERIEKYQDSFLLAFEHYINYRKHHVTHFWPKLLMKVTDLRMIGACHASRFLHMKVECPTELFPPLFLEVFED
# Chain of Estrogen receptor (Homo sapiens) (P03372 whole entry, looked up): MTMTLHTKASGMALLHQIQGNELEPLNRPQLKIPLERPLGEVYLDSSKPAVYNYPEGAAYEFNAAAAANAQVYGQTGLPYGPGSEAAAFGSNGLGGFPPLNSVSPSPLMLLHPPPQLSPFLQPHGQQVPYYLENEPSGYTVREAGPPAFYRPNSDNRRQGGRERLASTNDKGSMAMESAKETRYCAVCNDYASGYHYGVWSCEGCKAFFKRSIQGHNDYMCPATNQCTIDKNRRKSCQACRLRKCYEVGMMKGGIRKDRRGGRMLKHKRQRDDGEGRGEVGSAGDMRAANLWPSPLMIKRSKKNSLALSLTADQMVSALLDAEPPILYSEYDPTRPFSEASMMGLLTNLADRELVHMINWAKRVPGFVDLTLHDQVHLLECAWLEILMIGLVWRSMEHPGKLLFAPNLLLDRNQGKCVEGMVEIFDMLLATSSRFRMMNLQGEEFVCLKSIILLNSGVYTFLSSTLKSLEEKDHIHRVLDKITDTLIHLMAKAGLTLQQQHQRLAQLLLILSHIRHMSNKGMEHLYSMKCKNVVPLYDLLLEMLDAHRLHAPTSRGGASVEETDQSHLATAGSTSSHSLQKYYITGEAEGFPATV
Compound,Potency [1],outcome [2],Potency [3],Potency [4],Potency [5],Potency [6],activation [7],outcome [8],outcome [9],Potency [10],outcome [11],activity change % (negative = inhibition) [12],outcome [13],outcome [14],Potency [15],Potency [16],Potency [17],max response [18],outcome [19],activation [20]
CCCBr,inactive,inactive,inactive,inactive,inactive,0.355 µM (active),-1.9% (inactive),inactive,inactive,inactive,inactive,3.13% (inactive),,,,,,,,
CCCCCc1cc(O)cc(O)c1,inactive,,inactive,inactive,,,,,inactive,,inactive,-2.41% (inactive),inactive,inactive,42.2 µM (active),inactive,,,,
CCCCCC[N+](=O)[O-],inactive,inactive,inactive,inactive,,,,inactive,inactive,,inactive,-9.74% (inactive),inactive,inactive,,inactive,inactive,,,
N#CCc1ccccc1,inactive,inactive,inactive,inactive,inactive,inactive,,,inactive,inactive,,,inactive,inactive,,,inactive,-33.3%,inactive,0.487% (inactive)
CCC(Cl)[N+](=O)[O-] (stereo not drawn),inactive,inactive,inactive,inactive,,inactive,-1.58% (inactive),,inactive,inactive,,-30.2% (inactive),inactive,inactive,,inactive,inactive,2.58%,inactive,0.0697% (inactive)
CN(C)N=O,inactive,inactive,inactive,inactive,,,-2.94% (inactive),inactive,inactive,,,11.5% (inactive),,inactive,,inactive,,,,-0.838% (inactive)
OCCBr,inactive,inactive,inactive,inactive,inactive,inactive,-2.73% (inactive),inactive,inactive,inactive,inactive,,,,,inactive,inactive,,,
ClC(Cl)C(Cl)Cl,inactive,inactive,inactive,inactive,,inactive,1.52% (inactive),inactive,inactive,,inactive,0.5% (inactive),,inactive,inactive,inactive,,,,-0.991% (inactive)
C=CC(=O)OC,inactive,,inactive,inactive,,,,,inactive,inactive,inactive,-6.86% (inactive),inactive,inactive,inactive,inactive,inactive,,,-0.11% (inactive)
CC(C)(Cl)[N+](=O)[O-],inactive,inactive,,,,,-3.18% (inactive),,inactive,inactive,,9.2% (inactive),inactive,inactive,inactive,inactive,inactive,,,-0.598% (inactive)
Cc1ccc([N+](=O)[O-])cc1,inactive,inactive,inactive,,,inactive,-2.83% (inactive),inactive,,inactive,inactive,0.221% (inactive),inactive,inactive,,,inactive,22.5%,inactive,
Cl/C=C/Cl,inactive,,inactive,,inactive,inactive,-4.99% (inactive),inactive,,,inactive,-4.77% (inactive),inactive,inactive,inactive,,inactive,-19.1%,inactive,-1.04% (inactive)
CN(C)c1ccccc1,inactive,inactive,inactive,inactive,,,-11% (inactive),inactive,,,inactive,,,inactive,inactive,inactive,,,,
O=[N+]([O-])c1ccccc1-c1ccccc1,inactive,inactive,,,inactive,inactive,,,inactive,,,-0.648% (inactive),,,,inactive,inactive,,,
Clc1ccc(C(Cl)(Cl)Cl)cc1Cl,inactive,inactive,inactive,inactive,inactive,inactive,,inactive,inactive,inactive,inactive,,inactive,inactive,,inactive,,,,-1.35% (inactive)
ClC(Cl)c1ccccc1,inactive,inactive,inactive,,inactive,inactive,-0.105% (inactive),inactive,inactive,,inactive,-1.09% (inactive),inactive,inactive,inactive,inactive,inactive,17.7%,inactive,-0.312% (inactive)
Cc1cccc(C)c1N,inactive,,inactive,inactive,,inactive,0.219% (inactive),,inactive,,,-2.91% (inactive),inactive,,inactive,inactive,,17.3%,inactive,
Oc1cccc(Cl)c1,inactive,inactive,,inactive,inactive,inactive,-11.4% (inactive),inactive,,inactive,inactive,0.91% (inactive),,inactive,,inactive,inactive,,,-0.548% (inactive)
ClCc1ccccc1,inactive,inactive,inactive,,inactive,inactive,,,inactive,,inactive,2.64% (inactive),inactive,,,,inactive,-22.1%,inactive,-0.661% (inactive)
Cc1cc(Cl)ccc1O,inactive,inactive,inactive,inactive,,,0.519% (inactive),,inactive,inactive,inactive,-9.26% (inactive),inactive,,,inactive,inactive,,,0.374% (inactive)
